Only some compounds are listed: those with a hit (about 2.6% of all), similar ones and a draw of the others.
EWS-Fli inh = blocks EWS/Fli oncoprotein-driven transcription | A673 NR0B1-luciferase reporter, viability-normalised | AID 651661 | 350,000 tested, 0.67% active | inhibition, % at 12.6 µM;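 active = mean inhibition of at least 50% after viability correction, with every replicate also passing that limit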;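 note: firefly luciferase signal divided by Alamar Blue viability fluorescence both relative to DMSO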
KKLEB cytotox = reduces viability of KKLEB cystic fibrosis airway cells; KKLEB CF airway cells viability, ATPlite luminescence, overnight; hits give low values; cells stimulated with P. aeruginosa culture filtrate; activity change (cytotoxicity), % at 5 µM; 360,000 tested, 0.36% active; AID 602141;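 active = corrected activity change at or below -50% at 5 µM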
TROY NFkB inh = inhibitors of TROY-dependent NF-kB signaling; Q293 LMP1-TROYcd NF-kB luciferase reporter, 4 h; inhibition, % at 10 µM; 360,000 tested, 0.98% active; AID 1347056;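 active = compounds whose plate-normalised and pattern-corrected inhibition of the luciferase reporter signal at the single screening dose is 50% or more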
CF NFkB block = inhibitors of cystic fibrosis induced NF-kB. inhibition, % at 5 µM. AID 588850. KKLEB NF-kB-GFP reporter, PAF-induced, GFP fluorescence overnight. 360,000 tested, 0.86% active;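 active = at least 50% inhibition at 5 µM, scaled per plate between neutral and stimulator controls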;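 note: PAF is a Pseudomonas aeruginosa culture filtrate used as stimulus; plate controls were PAF-stimulated DMSO wells for no effect and unstimulated DMSO wells for full effect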
LGR2 inh = inhibitors of bursicon-induced Drosophila LGR2 receptor cAMP signaling; inhibition, % at 9.99 µM; HEK293 LGR2, CRE-luciferase, bursicon-stimulated, 4 h; AID 720647; 380,000 tested, 0.35% active;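 active = drop in luminescence signal, shown as inhibition above about 50% in the replicate tests, limit read from the data, passing the limit was not always enough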;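 note: agonist challenge used bursicon conditioned medium at about half maximal strength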
TWEAK-Fn14 inh = blocks TWEAK-Fn14 interaction in a reporter cell assay. inhibition, % at 10 µM. 360,000 tested, 2% active. TWEAK-stimulated Fn14 reporter cells, luciferase luminescence, 8 h; in the data active = inhibition above about 50%
* marks the source's active call; other numbers are inactive results; ? = inconclusive; . = no result shown.

SMILES	EWS-Fli inh	KKLEB cytotox	TROY NFkB inh	CF NFkB block	LGR2 inh	TWEAK-Fn14 inh
COc1cc(CSc2nnnn2-c2ccc(C)cc2)cc(OC)c1OC	.	-10	54*	-1	.	48
O=C(CCCN1C(=O)/C(=C/c2ccccc2Cl)SC1=S)NNC(=O)c1ccccc1	45	-8	57*	14	30	70*
Cc1ccc(N=Nc2cc(C)ccc2N)cc1	43	-23	22	-14	68*	-13
O=C(O)c1ccc(COc2ccccc2Cl)cc1	.	-4	-55	-1	-2	6
COc1ccc(CCNC(=O)c2ccc(Cl)c(S(=O)(=O)N(C)c3ccccc3)c2)cc1	.	12	53*	-9	29	58*
O=C1c2ccccc2C(Nc2ccccc2)N1Cc1ccc2c(c1)OCO2 (stereo unspecified)	-8	-9	3	17	-1	-23
O=C(C[C@H]1CC[C@@H]2[C@H](COC[C@@H](O)CN2Cc2cccc(C(F)(F)F)c2)O1)NCc1ccc(Cl)cc1	5	.	.	.	2	.
CC(=O)C12CCCCC1CC1[C@@H]3CC(C)C4=CC(=O)CC[C@]4(C)C3CC[C@@]12C (stereo partly specified)	11	2	-23	28	8	-13
CNC[C@@H]1OCCCC[C@@H](C)Oc2ccc(NC(=O)Nc3c(C)noc3C)cc2C(=O)N([C@H](C)CO)C[C@@H]1C	-1	.	.	.	6	.
CC(C)N1CCc2c(sc(NC(=O)c3nc4ccccc4s3)c2C(N)=O)C1	1	-14	28	-18	-3	20
COc1cc(C(=O)Nc2ccc(-c3nc4cc(C)ccc4o3)c(O)c2)cc(OC)c1OC	.	-17	2	20	.	52*
Cc1cc(N2CCOCC2)n2ncc(-c3ccccc3)c2n1	.	-6	75*	5	.	86*
O=C(Nc1ccc([N+](=O)[O-])cc1)Nc1ccc(N2CCOCC2)c2nonc12	12	-20	69*	10	67*	6
C[C@@H]1CCCCO[C@H](CN(C)Cc2ccc3c(c2)OCO3)[C@@H](C)CN([C@@H](C)CO)C(=O)c2cc(NC(=O)Nc3ccc(C(F)(F)F)cc3)ccc2O1	69*	.	.	.	.	.
CN1c2ccc(-c3ccc(F)cc3)cc2[C@H]2[C@H](CCN2C(=O)c2ccncc2)[C@H]1CO	9	.	.	.	7	.
COc1ccc(/C=C2\Cc3ccccc3C2=O)cc1OC	-137	8	-66	-24	-21	-5
COc1ccc(CC(=O)Nc2cccc(-c3nnc(-c4ccc(C)cc4)o3)c2)cc1OC	-18	-1	64*	-20	94*	102*
COc1ccc(-n2ncc3c(NCCN4CCOCC4)ncnc32)cc1	.	3	53*	-7	.	59*
C[C@@H]1CN([C@@H](C)CO)C(=O)c2cc(-c3ccc(F)cc3)cnc2O[C@@H]1CN(C)C(=O)Nc1ccccc1F	-4	.	.	.	11	.
O=C(C[C@@H]1C[C@@H]2c3cc(NC(=O)Nc4ccccc4F)ccc3O[C@@H]2[C@H](CO)O1)NC1CCCC1	-3	.	.	.	7	.
CC1=NNC(=O)/C1=C\c1cn(-c2ccccc2)nc1-c1cccs1	77*	-25	88*	112*	59*	109*
O=C(Nc1cc(S(=O)(=O)Nc2ccccc2Cl)ccc1O)c1cc2c(s1)CCCC2	6	13	-4	-5	10	-6
C=C1CC(COc2cc(=O)oc3ccccc23)(c2ccccc2)OC1=O (stereo unspecified)	?	-104*	58*	98*	.	67*
CN(C)C(=O)c1cccc(-c2ccc([C@H]3[C@@H](C#N)N(C(=O)C4CCCCC4)[C@H]3CO)cc2)c1	2	.	.	.	11	.
O=C(Nc1nc2c(s1)CCCC2)C1COc2ccccc2O1 (stereo unspecified)	-82	-14	71*	-2	80*	82*
SMILES	EWS-Fli inh	KKLEB cytotox	TROY NFkB inh	CF NFkB block	LGR2 inh	TWEAK-Fn14 inh
COc1ccc(CNc2ccc3c(c2)CCC3)cc1Br	-16	0	48	-4	.	57*
N#C[C@@H]1[C@@H](c2ccccc2C2=CCCCC2)[C@@H](CO)N1C(=O)NC1CCCCC1	-12	.	.	.	5	.
O=C(Nc1sc2c(c1C(=O)O)CCC2)c1ccccc1	.	-1	-34	14	.	36
O=C(NC12CC3CC(CC(C3)C1)C2)c1ccc(Br)o1	7	-6	-27	-8	13	2
CCC(=O)N1CC2(C1)CN(Cc1ccc(Cl)cc1)[C@@H](CO)c1[nH]c3cc(OC)ccc3c12	8	.	.	.	12	.
C[C@@H]1CCCCO[C@@H](CN(C)C(=O)C2CCCCC2)[C@H](C)CN([C@H](C)CO)C(=O)c2cc(NC(=O)c3ccncc3)ccc2O1	0	.	.	.	-10	.
COc1ccc(-n2ncc3c(NCC4CCCO4)ncnc32)cc1 (stereo unspecified)	.	-23	-31	9	.	39
CN(C(=O)c1ccc(S(=O)(=O)c2cccc(Cl)c2)c([N+](=O)[O-])c1)C1CCCCC1	.	-19	56*	48	?	92*
C=CCSc1nnc(NC(=O)c2nc(SCC)ncc2Cl)s1	16	22	0	-15	-8	-10
COc1cc(N(C(=O)Cc2cccs2)C(C(=O)NC2CCCCC2)c2ccc(C)cc2)ccc1-n1cnnn1 (stereo unspecified)	.	-56*	-6	67*	7	-8
C[C@H]1CN([C@@H](C)CO)C(=O)Cc2cc(NS(=O)(=O)c3ccc(F)cc3)ccc2O[C@@H]1CN(C)C(=O)Nc1ccc(F)cc1	-6	.	.	.	11	.
N#C/C(=N\Nc1ccc(S(=O)(=O)N2CCc3ccccc32)cc1)C(N)=S	21	-9	72*	58*	10	58*
CCO[C@H]1OC(C(N)=O)=C[C@@H](C(C)(C)C)[C@@H]1CCCO	-4	0	-19	10	2	54*
N/C(=N\c1nc2ccccc2o1)NC(=O)c1ccccc1	.	1	-37	-35	.	-20
CCN(CC)S(=O)(=O)c1cc(NC(=O)CSc2nc3c(cc2C#N)C(=O)CC(C)(C)C3)ccc1C	.	-14	46	22	25	55*
COc1ccc2c3c([nH]c2c1)[C@@H](CO)N(C(C)=O)CC31CN(C(C)=O)C1	-7	.	.	.	-4	.
COc1cccc(-c2ccc([C@@H]3[C@@H](CO)N4C(=O)CN(C(=O)NC(C)C)C[C@@H]34)cc2)c1	-7	.	.	.	1	.
CC(=O)N1CCc2c(sc(NC(=O)c3ccc([N+](=O)[O-])o3)c2C#N)C1	5	-64*	-28	98*	-18	-1
CCN(CC)c1ccc(/C=N/N=C(N)N)c(O)c1	54*	4	-3	3	-15	-21
COc1cc(-c2cc(NC=O)c3ncc(-c4ccc(C(C)=O)cc4)n3c2)cc(OC)c1OC	14	-18	-7	16	-3	-3

Screens (PubChem)
